From PubChem BioAssay AID623911 (Vanderbilt High Throughput Screening Facility, 2012)
The whole screen tested about 2,100 compounds, of which about 770 (37%) were called active. Some of the results follow. Values without a mark were called inactive.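 How the source made its calls: active means by-eye trace score of 1 for enhancers or -1 for inhibitors, so actives lie on both sides (some results past the limit were not filed as active); inactive means score 0, or 3 fluorescent, or 4 baseline rise.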

These compounds were tested against G protein-activated inward rectifier potassium channel 2 (Homo sapiens) + G protein-activated inward rectifier potassium channel 1 (Homo sapiens) (UniProt P48051+P48549) (assay: GIRK1/2 thallium flux modulators, retest, confirmation, cell-based, HEK293 rmGlu8/hGIRK1/2, FluoZin-2 (AID 623911)). Details: HEK293 rmGlu8/hGIRK1/2, thallium flux FluoZin-2; actives lie on both sides; glutamate co-added at its EC20 level.
Sequence of G protein-activated inward rectifier potassium channel 2 (Homo sapiens) + G protein-activated inward rectifier potassium channel 1 (Homo sapiens) (P48051 whole entry, looked up): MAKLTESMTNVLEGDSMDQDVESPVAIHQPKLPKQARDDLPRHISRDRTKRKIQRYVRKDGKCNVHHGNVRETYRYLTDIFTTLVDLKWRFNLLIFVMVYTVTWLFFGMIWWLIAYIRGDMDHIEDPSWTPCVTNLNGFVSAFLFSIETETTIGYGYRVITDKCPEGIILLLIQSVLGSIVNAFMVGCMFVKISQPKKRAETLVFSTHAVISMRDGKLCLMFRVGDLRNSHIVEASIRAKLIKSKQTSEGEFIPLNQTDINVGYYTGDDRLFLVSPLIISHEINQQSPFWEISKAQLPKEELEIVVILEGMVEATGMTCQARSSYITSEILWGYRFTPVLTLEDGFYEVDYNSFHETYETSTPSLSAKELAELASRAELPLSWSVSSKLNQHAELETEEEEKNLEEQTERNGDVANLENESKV
Sequence of G protein-activated inward rectifier potassium channel 2 (Homo sapiens) + G protein-activated inward rectifier potassium channel 1 (Homo sapiens) (P48549 whole entry, looked up): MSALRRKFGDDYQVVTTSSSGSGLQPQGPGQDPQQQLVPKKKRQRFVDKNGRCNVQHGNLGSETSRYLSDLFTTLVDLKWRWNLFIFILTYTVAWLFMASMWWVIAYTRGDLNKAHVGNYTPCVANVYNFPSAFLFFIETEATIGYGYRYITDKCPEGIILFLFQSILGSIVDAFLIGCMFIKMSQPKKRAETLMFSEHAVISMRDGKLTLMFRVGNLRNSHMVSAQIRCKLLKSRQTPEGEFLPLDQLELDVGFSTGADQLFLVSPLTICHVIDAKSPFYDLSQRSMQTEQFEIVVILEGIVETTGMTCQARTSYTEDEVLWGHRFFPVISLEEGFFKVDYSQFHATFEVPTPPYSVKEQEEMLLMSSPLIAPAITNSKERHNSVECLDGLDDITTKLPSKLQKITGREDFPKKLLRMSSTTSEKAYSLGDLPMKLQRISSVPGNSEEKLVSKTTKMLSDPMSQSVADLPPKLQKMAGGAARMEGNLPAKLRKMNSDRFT
With O=C1CC(N2CCN(c3nc4ccccc4s3)CC2)C(=O)N1c1ccc(F)cc1 (centres undefined) the manual score was 0.
COc1ccc(/C=C2\SC(=O)NC2=S)cc1OC was tested, and the manual score was 1 (active).
In the case of O=C(COc1ccccc1Cl)NC(=S)N1CCc2ccccc21, the manual score was 1 (active).
CCOC(=O)/C(C#N)=C/C1=C(N2CCCC2)CC(C)(C)OC1 showed a manual score of 0.
O=C1NC(=S)/C(=C\c2ccc(-c3ccccc3Cl)o2)S1 showed a manual score of 3.
Work on O=c1[nH]c(NCCO)nc2c1C1(CCCCC1)Cc1ccccc1-2 yielded a manual score of 0.
CCOC(=O)c1c(C)oc2ccc(O)c(CN3CCCCC3)c12 was tested, and the manual score was -1 (active).
Work on CC1(C)CC(c2nc(-c3ccc(Br)cc3)cs2)CCS1 (centres undefined) yielded a manual score of 0.
For COc1ccc(NC2=NC(=S)N(c3ccccc3C)C23CCCCC3)cc1, the manual score was 1 (active).
In the case of CC12CC3CC(C)(C1)CC(C(=O)NC(=S)N1CCCCC1)(C3)C2, the manual score was 1 (active).
Cc1ccc(-c2nnc(SCC(=O)Nc3ccc4c(c3)OCCO4)n2N)cc1 showed a manual score of 0.
In the case of CC(C)OC(=O)CC12CN3CN(C1)CC(CC(=O)OC(C)C)(C3)C2=O, the manual score was 0.
In the case of Cc1ccccc1NC(=S)NC(=O)c1cncc(Br)c1, the manual score was 1 (active).
N#CCSc1nc2ccc(N3CCOCC3)cc2c(=O)n1CCc1ccccc1 showed a manual score of 0.
For CN(C)S(=O)(=O)c1cccc(NC(=O)Cc2ccc(Cl)cc2)c1, the manual score was 1 (active).
For Cc1ccc(N=C2CCCN2Cc2ccccc2)c(C#N)c1, the manual score was -1 (active).
Compound CCN1c2ccccc2-c2nc3ccccc3n2C1c1ccco1 (centres undefined) has a manual score of 0.
CCOC(=O)CSc1nnc(-c2ccccc2OC)o1 gave a manual score of -0.5.
Work on O=S(=O)(c1ccc(-c2nnc(SCc3nnc(-c4ccccc4)o3)o2)cc1)N1CCCC1 yielded a manual score of 0.
Work on CC(C)(C)c1nn(-c2ccccc2)c2[nH]c(=O)c(CNCc3ccc4c(c3)OCO4)cc12 yielded a manual score of 0.
CCCOc1nc2c(c(=O)n(C)c(=O)n2C)n1Cc1cccc2ccccc12 was tested, and the manual score was -0.5.
With O=C(NNc1ncc(C(F)(F)F)cc1Cl)c1c(Cl)cccc1Cl the manual score was 0.
Work on CCCCN(CCCC)S(=O)(=O)c1ccc(NC(=O)c2ccc([N+](=O)[O-])cc2Cl)cc1 yielded a manual score of 0.
For CCOc1ccccc1C1CC(=O)NC(SCC)=C1C#N (centres undefined), the manual score was 0.
Work on O=C(NC(=S)Nc1ccc2c(c1)OCO2)c1ccccc1 yielded a manual score of 0.
With Fc1cccc2sc(Nc3nnc(-c4ccccc4)o3)nc12 the manual score was 1 (active).
With CCOC(=O)c1c(NC(=S)Nc2ccccc2)sc2c1CCCCC2 the manual score was 0.
Compound O=C(Nc1ccccc1C(=O)O)c1ccc(NC(=O)c2ccc(Br)o2)cc1 has a manual score of -0.5.
Cn1c(=O)c(NCCc2ccccc2)c2c3c(cccc31)C(=O)c1ccccc1-2 was tested, and the manual score was 3.
Work on CC(C)CCn1c(SCC#N)nc2c(sc3ccccc32)c1=O yielded a manual score of 0.
With C=CCN(CC=C)C(=S)NC(=O)c1ccc(OC)c(Br)c1 the manual score was 1 (active).
For CCOC(=O)c1c(C)[nH]c2c1cc(O)c1ccccc12, the manual score was 0.
Work on Cc1cccc(NC(=O)NC(=S)NC(=O)c2ccccc2)c1 yielded a manual score of 0.
With C=CCn1c(-c2cccs2)nc2ccccc21 the manual score was 0.
For N#CC1=C(N)Oc2n[nH]c(-c3cccs3)c2C1c1ccoc1 (centres undefined), the manual score was 0.
With CCCCn1c(=N)n(CC(O)COc2cccc(C)c2)c2ccccc21 (centres undefined) the manual score was -1 (active).
For CN(C=O)CP(=O)(O)CCN1CCCC1=O, the manual score was 0.
In the case of O=C(COc1ccc(Br)cc1Cl)NC(=S)N1CCc2ccccc21, the manual score was 0.5.
For CCCSc1nc2sc3c(c2c(=O)[nH]1)CCN(Cc1ccccc1)C3, the manual score was 3.
In the case of CC(C)Cn1c2c(c(O)c(C(=O)Nc3ncccc3O)c1=O)CCCC2, the manual score was 0.
CCCCN(CCCC)C(=S)NC(=O)C(C)(C)C was tested, and the manual score was 1 (active).
CC(/C=N/n1c(C2CCCCC2)n[nH]c1=S)=C\c1ccccc1 gave a manual score of 0.
For CCN1C(=O)/C(=C/c2ccc(C)s2)NC1=S, the manual score was 1 (active).
COC(=O)c1sccc1NC(=O)CSc1ccccc1NS(=O)(=O)c1ccccc1Cl was tested, and the manual score was 0.
In the case of CCCN1CCC(NC(=O)Nc2ccc(F)cc2F)CC1, the manual score was 0.
COc1cccc2[nH]c3c(N4CCCC(C)C4)ncnc3c12 (centres undefined) was tested, and the manual score was -1 (active).
For O=C(CSc1c[nH]c2ccccc12)NCc1ccc2c(c1)OCO2, the manual score was -0.5.
Work on CC(=O)Oc1ccc(N(C(C)=O)S(=O)(=O)c2cccs2)c2ccccc12 yielded a manual score of 0.
With CC(C)C(=O)Nc1cccc(NC(=O)c2cc3ccccc3o2)c1 the manual score was 0.
Work on CC(C)Oc1ccccc1C1Nc2ccccc2C(=O)N1c1ccc2c(c1)OCCO2 (centres undefined) yielded a manual score of 0.
With N=C1/C(=C/c2cccs2)C(=O)N=C2SN=C(SCc3ccccc3)N12 the manual score was 1 (active).
In the case of CC(C)(C)CC(=O)Nc1ccc(C(N)=O)cc1, the manual score was 0.
With CCOc1ccc(C(C)=O)cc1N1C(=O)C2C(C1=O)C1C=CC2C12CC2 (centres undefined) the manual score was 0.
CC12CC3(C)CC(C)(C1)CC(C(=O)NC(=S)N1CCOCC1)(C2)C3 was tested, and the manual score was 1 (active).
In the case of Cc1ccc(-c2cc(-c3ccccc3)[nH]c(=S)c2C#N)cc1, the manual score was 1 (active).
c1cn(CC2(Cn3ccnc3)COC2)cn1 gave a manual score of 0.
S=c1[nH]nc(-c2ccc(Br)o2)n1Cc1ccccc1 was tested, and the manual score was 1 (active).
With CCOc1ccc2nc(/N=C/c3c(C)[nH]n(-c4ccc(C)cc4)c3=O)sc2c1 the manual score was 1 (active).
With Cc1ccc(CNC(=O)Cc2csc(Nc3nc(=S)[nH]c4ccccc34)n2)cc1 the manual score was 0.5.
Work on N#C/C(=C\c1ccc(N2CCOCC2)o1)c1nc2ccccc2[nH]1 yielded a manual score of 3.
With CC1CCCCN1CCCn1c(=S)[nH]c2ccccc2c1=O (centres undefined) the manual score was 0.
For FC(F)(F)c1cnc(NNC(=S)Nc2ccc(Cl)cc2)c(Cl)c1, the manual score was 1 (active).
Cc1ccc(Nc2cc(C)nn2-c2nc(C)cc(=O)[nH]2)cc1 was tested, and the manual score was 1 (active).
CCN(CC)CCN1C(=O)c2oc3ccccc3c(=O)c2C1c1ccc(F)cc1 (centres undefined) gave a manual score of 0.
In the case of O=C(NC(=S)Nc1ccccc1N1CCOCC1)c1ccco1, the manual score was 1 (active).
For O=C(NCCCN1CCN(c2cccc(Cl)c2)CC1)c1cccc(N2CCCC2=O)c1, the manual score was 0.
In the case of C=CCn1c(=S)[nH]c2ccc(Br)cc2c1=O, the manual score was 1 (active).
Cc1c(C(=O)O)[nH]c2c1C(=O)CC(c1ccc(Cl)cc1)C2 (centres undefined) was tested, and the manual score was 0.
Work on CCN(CC)c1ccc2cc(C(=O)NNC(=O)c3ccc(S(=O)(=O)N4CCCCC4)cc3)c(=O)oc2c1 yielded a manual score of 0.
With O=C(Nc1nc2ccc(Cl)cc2s1)c1ccc(Br)o1 the manual score was 0.
CCn1c(SCc2ccc(Cl)cc2)nnc1-c1ccccc1 showed a manual score of 0.
In the case of Cc1csc(NC(=S)Nc2cccc(Cl)c2)n1, the manual score was 1 (active).
In the case of COc1ccc(NC(=O)CSc2nnc(-c3ccccn3)n2Cc2ccco2)cc1OC, the manual score was 0.
CC1CCN(c2ccccc2NC(=S)NC(=O)c2ccco2)CC1 showed a manual score of 0.
In the case of CCOC(=O)C1=NNC(C(=O)c2ccc(OC)cc2)C1c1ccccc1 (centres undefined), the manual score was 0.
CC(=O)Nc1ccc(C(=O)CSc2nc3ccc(C)cc3[nH]2)cc1 showed a manual score of 0.
Work on Clc1ccccc1-c1nnc2sc(CCc3ccccc3)nn12 yielded a manual score of 0.
Compound S=C1NC(c2ccccc2)=NCN1c1ccc(Cl)cc1 has a manual score of 0.5.
N#C/C(=C/c1ccc(N2CCOCC2)o1)c1nc2ccccc2[nH]1 gave a manual score of 3.
With CCN1CCN(CCCOc2ccc(-c3ccccc3)cc2)CC1 the manual score was -1 (active).
Cc1ccc(SC(C)C(=O)Nc2ccc(S(=O)(=O)N3CCOCC3)cc2)cc1 (centres undefined) showed a manual score of 0.
Cc1ccc(N2C=Nc3ccc(C)c4nc(C)cc2c34)cc1 was tested, and the manual score was -1 (active).
For O=C(c1ccc(COc2c(F)c(F)c(F)c(F)c2F)o1)N1CCN(Cc2ccc3c(c2)OCO3)CC1, the manual score was 0.
For Cc1ccc(C)c(OCC(O)CN2C(C)CCCC2C)c1 (centres undefined), the manual score was -1 (active).
For Brc1ccccc1C1=Nn2c(nnc2-c2ccccc2)SC1, the manual score was -1 (active).
With Cc1nc2c(-c3ccccc3)c(C)[nH]n2c(=O)c1Cl the manual score was 0.
In the case of COc1ccc(NC(=O)C(=O)NNC(=O)c2cccs2)cc1, the manual score was 1 (active).
O=C(Cc1ccccc1)Nc1nc(=O)c2ccccc2s1 gave a manual score of 0.
Cc1cc(C)c2oc(-c3ccc(C)c(NC(=S)NC(=O)c4cccs4)c3)nc2c1 showed a manual score of 0.
With CC1(C)CC2CC(C)(CN2C(=S)NC(=O)c2ccccc2Cl)C1 (centres undefined) the manual score was 1 (active).
In the case of COc1ccc(/C=N/n2c(-c3cccs3)n[nH]c2=S)cc1, the manual score was 1 (active).
Compound O=C(O)CCC(=O)NC1CCCCCCC1 has a manual score of 0.
S=c1[nH]nc(COc2ccccc2)n1C1CCCCC1 was tested, and the manual score was 0.
In the case of Cc1ccc(C)c(N=C2CCCN2Cc2ccccc2)c1C#N, the manual score was -1 (active).
For CC1CCN(c2ncccc2C(=O)O)CC1, the manual score was 0.
For O=C1/C(=C/c2ccc(N3CCCC3)cc2)NC(=S)N1C1CC1, the manual score was 3.
For CCCCN(C)S(=O)(=O)c1ccc(C(=O)Nc2nnc(-c3cccs3)o2)cc1, the manual score was 1 (active).
For CC(C)C(C)(C#N)NC(=O)CSc1ncnc2sc(-c3ccccc3)cc12 (centres undefined), the manual score was 0.
Cc1ccc(C(=O)NNC(=S)NC(=O)c2ccc(Cl)cc2Cl)cc1 was tested, and the manual score was 0.5.
In the case of CSc1nc(-c2ccccc2)[nH]c(=S)c1C(C)=O, the manual score was 1 (active).
N=c1c2c(ncn1CCN1CCOCC1)Oc1ccc3ccccc3c1C2c1ccccc1 (centres undefined) was tested, and the manual score was -1 (active).
With CCNc1ccc2noc3c2c1C(=O)c1ccccc1-3 the manual score was 0.
COc1ccc(S(=O)(=O)N(CC(=O)N2CCN(c3ccccc3)CC2)c2ccccc2)cc1 was tested, and the manual score was 0.
Compound O=C(CCN1C(=O)COc2ccccc21)NCCCN1CCc2ccccc2C1 has a manual score of 0.
